PubChem BioAssay (NCI)
Compounds without any hit were thinned out: in the full panel of roughly 83,000, 20% have a hit.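 Values shown are percent growth following 48 h exposure of cells in 96-well plates to a single concentration of compound; below 10 was considered active.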 Unmarked numbers belong to inactive results. The source made the active and inactive calls.

Experiments:
Assay in all cases: NCI-60 one-dose screen, 48 h (100 = growth as untreated, 0 = no growth, -100 = all killed)
Details in all cases: 10 µM
HCT-15 colon = test system: HCT-15 colon
HT29 colon = test system: HT29 colon
SNB-75 CNS = test system: SNB-75 CNS
SNB-19 CNS = test system: SNB-19 CNS
U251 CNS = test system: U251 CNS
PC-3 prostate = test system: PC-3 prostate
SK-MEL-5 melanoma = test system: SK-MEL-5 melanoma
UACC-62 melanoma = test system: UACC-62 melanoma
LOX IMVI melanoma = test system: LOX IMVI melanoma
SK-MEL-28 melanoma = test system: SK-MEL-28 melanoma

SMILES	growth (HCT-15 colon)	growth (HT29 colon)	growth (SNB-75 CNS)	growth (SNB-19 CNS)	growth (U251 CNS)	growth (PC-3 prostate)	growth (SK-MEL-5 melanoma)	growth (UACC-62 melanoma)	growth (LOX IMVI melanoma)	growth (SK-MEL-28 melanoma)
COC(=O)CCCCCCCCC(C)c1ccc(C(C)=O)cc1 (stereo not given)	103%	101%	122%	110%	107%	106%	111%	116%	98.2%	130%
O=NN(CCCl)C(=O)NCc1ccc(-c2ccc(CNC(=O)N(CCCl)N=O)cc2)cc1	98.7%	96.9%	82.7%	84.6%	70.3%	86.7%	94.2%	86.2%	72.2%	104%
COc1ccc(-c2cc(/C=C3\C(=O)Nc4cc(Cl)ccc43)[nH]n2)cc1OC	51.2%	32.2%	47.1%	87%	75.7%	58.5%	64.8%	56.9%	52.9%	74.6%
Cc1ccc(S(=O)(=O)N2CCc3ccccc3CC2)cc1	78.4%	91.8%	78.6%	68%	56.3%	36.4%	46.1%	74.1%	76.4%	94.6%
Nc1ccc(C2=CC(c3ccc(Cl)cc3)N3C=CSC3=N2)cc1 (stereo not given)	-57.7% (active)	-42.9% (active)	-15.6% (active)	-65.2% (active)	-83.5% (active)	-28.1% (active)	-97.6% (active)	-67.1% (active)	-83.3% (active)	-89.7% (active)
Cc1cnc(C=O)c2cccc([N+](=O)[O-])c12	70.7%	79.1%	69.6%	99.2%	91.9%	79.9%	95.5%	103%	72.1%	111%
COc1ccc(Cn2cc3c(c2-c2ccccc2)CC(C)(C)c2cnoc2-3)cc1	34.8%	12.5%	13.1%	55.2%	43.8%	28.8%	13.1%	54.6%	35.1%	58.7%
COc1cc(OC)cc(-c2ccc(-c3ccc(C(=N)N)cn3)o2)c1	6.84% (active)	-38.5% (active)	-35.7% (active)	33.3%	-80.9% (active)	31.4%	-95.7% (active)	-89.7% (active)	-89.5% (active)	-95.4% (active)
CCOC(=O)[C@@H]1[C@H](c2ccccc2)[C@H]([N+](=O)[O-])[C@H](c2cn(-c3ccccc3)nc2C)N1Cc1ccccc1	43%	76.4%	81.5%	77.7%	51.2%	46%	76.3%	60.9%	65.6%	85.4%
Cc1ccc(-c2cc(-c3cccc(Nc4ccnc5cc(Cl)ccc45)c3)nc3nc(N)[nH]c(=O)c23)cc1	99.4%	97.5%	76.9%	84.8%	88.5%	95.8%	99%	97.7%	92.8%	110%
CCOc1ccc(-n2cc(-c3ccc(N(C)C)cc3)[n+]3c2CCCCC3)cc1	75.8%	9.2% (active)	18.4%	20.3%	8.21% (active)	4.48% (active)	-92.4% (active)	20.4%	12.7%	51.2%
CC(=O)n1nc(C(=O)OC(C)(C)C)c2cc(F)c(F)cc21	101%	100%	80.2%	94.9%	104%	97.7%	87%	80.3%	98.2%	96.8%
COc1cc(/C=C/C(=O)c2cc(-c3ccc(F)cc3)ccc2O)cc(OC)c1OC	84.2%	87.1%	91.9%	86.8%	79.9%	54.6%	48.1%	58.5%	48.9%	100%
COc1cc(-c2cc(-c3ccc(C)cc3)nc3nc(N)[nH]c(=O)c23)ccc1Oc1ccnc2cc(Cl)ccc12	88.7%	84.6%	67.5%	74.3%	81%	70.5%	84%	86.9%	86.3%	88.3%
COc1cc(CSc2nc3ccc(C)cc3c(=O)n2-c2ccccc2)cc(OC)c1OC	30.1%	14.3%	-7.55% (active)	57.2%	38.5%	49.1%	20%	20.8%	36%	52%
CN(C)Cc1cccs1	106%	104%	93.9%	98.9%	95.9%	70.3%	90%	95.4%	93.1%	102%
COc1cc(CSc2nc3ccc(Cl)cc3c(=O)n2Cc2ccccc2)cc(OC)c1OC	24.9%	11.7%	-34.5% (active)	61.1%	32.8%	55.1%	25.7%	16.2%	39.3%	43.7%
COc1ccc(C(C)=O)cc1N1C(=O)C2C(C1=O)C1(c3ccccc3)C(=O)C2(c2ccccc2)C(c2ccc(C)cc2)=C1c1ccc(C)cc1 (stereo not given)	25.3%	21.4%	57.3%	29.7%	14.8%	12.6%	-29.1% (active)	-70.9% (active)	7.38% (active)	37.6%
COc1ccc(-c2cc(=O)n(-c3nc4ccccc4[nH]3)[nH]2)cc1OC	32%	109%	60.2%	63.2%	45.9%	62.5%	62.7%	31%	61.8%	84%
Cc1ccc(C(=O)O)c(N)c1C	99.7%	101%	82.6%	107%	100%	94.6%	107%	103%	93.8%	122%
CCN1CCN(c2nc(NNC(=O)c3cccc(OC)c3)nc(N3CCN(C(c4ccccc4)c4ccccc4)CC3)n2)CC1	15.4%	9.36% (active)	61.9%	78.1%	41.8%	41.9%	53.5%	73.5%	7.34% (active)	63.2%
CCOC(=O)c1c(C(F)(F)F)n([O-])c2ccc(OC)cc2[n+]1=O	23.7%	48.1%	11.8%	25.8%	26.6%	-3.79% (active)	-29.4% (active)	22.8%	31.2%	60.8%
CCOCC[P+](c1ccccc1)(c1ccccc1)c1ccccc1	98.8%	34.2%	46.7%	48%	38.3%	33.4%	21.6%	33%	52.5%	67.9%
COc1nc2c(c(=O)[nH]1)C(c1ccc(Oc3ccnc4cc(Cl)ccc34)c(OC)c1)C=C(c1cc(OC)c(OC)c(OC)c1)N2 (stereo not given)	98.8%	89.8%	91.9%	89.1%	97.4%	87.2%	95.1%	95.9%	95.5%	116%
CCNC1(NC#N)CCCCC1	98.8%	123%	91.2%	110%	98.9%	95%	96.8%	105%	104%	103%
CC(=O)c1ccc(NCn2nc(-c3ccc(Cl)cc3)oc2=S)cc1	99.3%	98.3%	107%	95.8%	96.1%	89.9%	104%	93.3%	90.3%	95.5%
